Assay outcomes deposited in PubChem by The Scripps Research Institute Molecular Screening Center.
Hits are enriched below; roughly 2.3% of the tested compounds scored in any of these assays.
CHRM1 PAM: human CHRM1 positive allosteric modulation | CHO-K1 hM1, Fluo-8 calcium fluorescence, ACh EC20; 0% = ACh EC20, 100% = maximal ACh | activation, % at 3 µM | actives 0.088% (n = 360,000) | AID 588819; in the data active = activation above about 19%, passing the limit was not always enough
Target sequence (P11229 whole entry, looked up): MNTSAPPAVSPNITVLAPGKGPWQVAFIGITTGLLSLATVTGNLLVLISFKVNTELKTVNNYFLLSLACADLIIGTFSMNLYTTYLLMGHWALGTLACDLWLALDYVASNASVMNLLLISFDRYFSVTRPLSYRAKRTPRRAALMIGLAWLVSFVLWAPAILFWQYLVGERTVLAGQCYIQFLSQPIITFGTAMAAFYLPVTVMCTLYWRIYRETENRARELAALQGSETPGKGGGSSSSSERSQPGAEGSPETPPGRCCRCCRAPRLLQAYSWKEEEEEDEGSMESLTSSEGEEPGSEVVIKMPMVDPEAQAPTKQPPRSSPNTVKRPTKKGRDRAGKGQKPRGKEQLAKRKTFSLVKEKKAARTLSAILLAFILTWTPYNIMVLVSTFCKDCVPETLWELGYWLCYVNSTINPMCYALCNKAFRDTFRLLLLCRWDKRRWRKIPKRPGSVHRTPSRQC
M1 ag parental: counter-screen for M1 agonists: effect in parental CHO-K1 cells. Fluo-8 calcium fluorescence; scaled to maximal ATP response, vehicle zero. activation, % at 3 µM. actives 0.48% (n = 360,000). AID 602248; in the data active = activation above about 15%;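 note: untransfected CHO-K1 host cells lacking M1 receptor as counterscreen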
M1 ag: human M1 muscarinic receptor agonism | P11229 | CHO-K1 hM1, Fluo-8 calcium fluorescence, agonist mode; 0% DMSO, 100% acetylcholine EC100 | activation, % at 3 µM | actives 0.33% (n = 360,000) | AID 588814;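 active = activation above the run's mean compound activation plus 3 SD, cut at about 16% in these data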;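 note: peak over basal fluorescence ratio within a 140 s kinetic read after compound addition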
CHO-K1 Ca antag: M1 antagonist counterscreen hit in parental CHO-K1 cells; inhibition, % at 3 µM; actives 0.6% (n = 360,000); ATP-induced calcium, Fluo-8 fluorescence; AID 602250;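 active = inhibition above a per-plate cutoff, the plate's mean sample inhibition plus 3 SD, cut at about 24% in these data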;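 note: 0% = DMSO plus EC80 ATP and 100% = DMSO alone without ATP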
M1 PAM parental: counter-screen for M1 PAMs: effect in parental CHO-K1 cells; activation, % at 3 µM; ATP EC20, Fluo-8 calcium fluorescence; 0% at ATP EC20, 100% at ATP max; AID 602247; actives 0.02% (n = 360,000);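 active = activation above the run cutoff, the mean activation of all test compounds plus 3 SD, cut at about 40% in these data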;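 note: peak over basal fluorescence ratio in a 140 s read after ATP addition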
CHRM1 antagonist: antagonists of human M1 muscarinic receptor; P11229; CHO-K1 hM1, Fluo-8 calcium fluorescence, ACh EC80 antagonist; inhibition, % at 3 µM; actives 1.3% (n = 360,000);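 active = percent inhibition above its own plate's cutoff, namely the mean of that plate's compound wells plus 3 SD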;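 note: peak over basal fluorescence ratio during 140 s after agonist addition; 0% = ACh EC80 plus DMSO and 100% = DMSO alone without agonist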
Active calls of the source: *; nt = not tested or not shown.

SMILES	CHRM1 PAM	M1 ag parental	M1 ag	CHO-K1 Ca antag	M1 PAM parental	CHRM1 antagonist
CCCOC(=O)c1ccc(-[n+]2c(-c3ccccc3)cc(-c3ccccc3)cc2-c2ccccc2)cc1	-27	5	-8	2	6	45*
CC(C)OCCCNC(=O)c1c(N)n(Cc2cccs2)c2nc3ccccc3nc12	4	0	-1	25*	-5	-2
CC(C)(C)C(=O)N1Cc2cc(N3CCCCC3)ccc2-n2nncc2C1	13	2	-2	5	15	-12
CO[C@H]1C=C2CCN(C)[C@H]2C2c3cc4c(cc3C(=O)O[C@@H]21)OCO4 (stereo partly specified)	11	1	-2	-2	20	-45
N=Cc1c(O)n(-c2ccccc2)c(=O)n(-c2ccccc2)c1=O	12	0	-5	-18	21	-5
C[N+]12CCC(CC1)C(=C(c1ccccc1)c1ccccc1)C2	-25	0	-7	-9	21	98*
CNc1cc(Cl)c2nonc2c1[N+](=O)[O-]	1	-1	-1	38*	-17	25*
c1ccc2c(c1)Sc1ccccc1N2CC1CN2CCC1CC2 (stereo unspecified)	-26	0	-9	5	1	99*
CN(C)CCSC1c2ccccc2CSc2ccccc21 (stereo unspecified)	-27	3	-8	-2	9	99*
O=C1NC(=O)C(=Cc2ccc(Sc3ccccc3)o2)C(=O)N1	4	1	-5	0	1	0
C[C@]12CC[C@H](N)CC1=CCC1C2CC[C@@]2(C)C1CC[C@@H]2O (stereo partly specified)	1	2	-6	-13	19	-5
CC1CCN(CCc2nc3ccccc3[nH]2)CC1	10	1	-1	-11	-5	-13
CC1CN1c1cc2c(c3c1ccn3C)C1CCC2C1 (stereo unspecified)	26*	0	0	11	14	-47
COc1ccc(-[n+]2c(-c3ccccc3)cc(-c3ccc(C)cc3)cc2-c2ccccc2)cc1	-30	13	-6	14	2	86*
O=c1[nH]c(O)c(C=NC2CCCCC2)c(=O)[nH]1	26*	0	-2	-9	7	2
O=C(c1cc2cc(Cl)ccc2[nH]1)N1CCC2(CC1)OCCO2	20	1	1	-7	2	-10
CC1(C)CSC(=NCc2ccccc2)N1	-16	26*	12	20	-14	16
O=C(c1cc(=O)[nH]c2ccc(Br)cc12)N1CCC2(CC1)OCCO2	5	0	-2	26*	-6	-10
COC(=O)C1=C(c2cccc(C#N)c2)C[C@@H]2CC[C@H]1N2C(=O)NCCOc1ccc(OC)cc1	0	-1	-10	1	-10	1
Clc1ccc(OCC#CCN2CCCCCC2)cc1	-22	1	-6	-14	12	49*
COc1ccccc1OCC#CCN1CCCC1	-22	2	-7	2	10	90*
O=C1NC(=O)N(c2ccc(Cl)cc2)C(=O)/C1=C\c1ccc(Sc2nc3ccccc3[nH]2)o1	1	8	11	29*	-16	-1
CC(C)CCn1c(N)c(C(=O)NCc2cccs2)c2nc3ccccc3nc21	6	1	-4	-18	18	-6
COC(=O)C1=C(c2ccc(F)cc2OCc2ccccc2)C[C@@H]2CC[C@H]1N2C(=O)NC1Cc2ccccc2C1	6	-1	-5	11	-13	-13
CSc1ccccc1C(=O)C1CCCN(Cc2ccncc2)C1 (stereo unspecified)	-23	3	-7	-14	15	55*
SMILES	CHRM1 PAM	M1 ag parental	M1 ag	CHO-K1 Ca antag	M1 PAM parental	CHRM1 antagonist
COC(=O)C1=C(c2ccc(F)cc2F)C[C@@H]2CC[C@H]1N2C(=O)NCc1ccc(C(F)(F)F)cc1	2	0	-7	-19	15	-7
CC1=C2C(=O)C3C(CC=C4CC(O)CCC43C)C2CCC12OC1CC(C)CNC1C2C (stereo unspecified)	5	1	-6	-17	23	-10
O=C(CN1CCCCC1)c1ccc(F)cc1	6	1	-3	-6	15	-10
CC[N+]12CCC(CC1)C(=C(c1ccccc1)c1ccccc1)C2	-25	0	-8	12	-8	98*
O=C(c1ccccc1)C(CN1CCCC1)c1ccccc1 (stereo unspecified)	-26	0	-7	2	26	51*
CN(Cc1cccc(-c2ccncc2)c1)C(=O)Oc1ccccc1Cl	nt	13	nt	7	-17	nt
CC1CCCCC1NC1CCN(C)CC1 (stereo unspecified)	11	0	-4	-3	-7	-7
O=C(O)c1ccc(-[n+]2c(-c3ccccc3)cc(-c3ccccc3)cc2-c2ccccc2)cc1	9	1	-6	-10	10	-7
NNc1n[nH]c(=S)n1N	4	0	-6	-10	16	-8
COc1ccccc1CN1CCCC(C(=O)c2ccccc2SC)C1 (stereo unspecified)	-20	3	-6	1	9	32
CC(CC(C#N)(c1ccccc1)c1ccccc1)N1CCOCC1 (stereo unspecified)	-30	-1	-9	-10	11	99*
CN(Cc1cccc(-c2ccncc2)c1)C(=O)Oc1ccccc1Cc1ccccc1	nt	12	nt	24*	-8	nt
C[C@]12CC[C@@H](O)CC1=CCC1C2CC[C@@]2(C)C1CC[C@@H]2N (stereo partly specified)	-20	1	-9	-8	7	26*
Oc1ccccc1-[n+]1c(-c2ccccc2)cc(-c2ccccc2)cc1-c1ccccc1	-22	0	-8	-7	6	30
COc1ccc(-c2cc(-c3ccccc3)[n+](C)c(-c3ccccc3)c2)cc1	-11	0	-12	6	-6	13
c1ccc(C(c2ccccc2)c2ccncc2)cc1	-28	1	-6	-10	19	70*
N#CC(c1cccnc1)N1CCOCC1 (stereo unspecified)	4	1	-7	-2	-2	6
CSc1ccc(C(=O)C2CCCN(Cc3cccnc3)C2)cc1 (stereo unspecified)	-33	5	-13	-3	11	34*
COC(=O)C1=C(c2ccc(OC)c(OC)c2)C[C@@H]2CC[C@H]1N2C(=O)N1CCCCC1	13	1	0	-17	15	-15
CC(C)CNC(=O)c1c(N)n(Cc2ccc3c(c2)OCO3)c2nc3ccccc3nc12	-16	1	-3	-9	14	41*
Cc1ccccc1-[n+]1c(-c2ccccc2)cc(-c2ccccc2)cc1-c1ccccc1	-28	5	-8	6	-3	65*
